# Hits are enriched below; roughly 3.8% of the tested compounds scored in any of these assays.
# aDG glyco up = activators of alpha-DG glycosylation, primary screen, uHTS, Pro5-aDG cells, AlphaScreen. 360,000 compounds, 0.22% hits. activation, % at 10 µM. alpha-DG glycosylation AlphaScreen (IIH6); 0% Pro5, 100% B10-LARGE cell signal;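 active means activation of at least 8% versus controls, or a plate z-score of at least 8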;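 further: Pro5 are CHO cells carrying HIG-tagged alpha-DG that lacks glycosylation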
# FAS TE block = FAS thioesterase domain inhibitors, primary screen, biochemical, fluorescence intensity, uHTS; Fatty acid synthase (Homo sapiens), P49327; recombinant FAS-TE, OMFH fluorogenic substrate, fluorescence endpoint; inhibition, % at 15 µM; 360,000 compounds, 0.67% hits;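 active means compounds whose normalised, plate-corrected inhibition of enzyme fluorescence in the single-dose primary screen is 50% or more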;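 further: 0% = DMSO with enzyme and 100% = substrate without enzyme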
# MPTP block = mitochondrial permeability transition pore inhibitors, primary screen, biochemical, isolated mouse mitochondria, absorbance; Ca2+ swelling absorbance, 30 min; inhibition, % at 10 µM; AID 602449, 2012; 360,000 compounds, 1.4% hits;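 active means inhibition of 50% or more, scaled per plate between neutral and stimulator controls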;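 further: 0% = DMSO wells given calcium and 100% = 1 mM EGTA wells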
# CR mimetic SO = reduction of superoxide in aged yeast, primary screen, HTS | superoxide response (% of plate mean), % at 10 µM | 330,000 compounds, 0.18% hits | AID 2690, 2010 | S. cerevisiae aged cells, superoxide DHE fluorescence; stronger effect = lower value;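 active means superoxide response under a set limit, about three screen SD below normal, cut at about 65% in these data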;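 further: yeast aged for seven days with compound at 30 °C before DHE staining; 100% = average MFI of all compound-treated wells on the plate with controls excluded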
# Cardio protect = cardioprotection against H2O2-induced cell death, primary screen, uHTS, H9c2 cells, ATPLite luminescence; H9c2 cardiomyocytes, H2O2 injury protection, 2 h; 360,000 compounds, 0.63% hits; protection from H2O2 cell death, % at 20 µM;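 active means compounds giving at least 50% protection of heart cells from peroxide-induced death in the single-dose screen, raw or plate-pattern-corrected value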;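 further: 0% = DMSO wells with peroxide and 100% = DMSO wells without peroxide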
# Mot1-301 SUMO = yeast Mot1-301 growth rescue at high temperature, primary screen, SUMOylation pathway inhibitor project, S. cerevisiae, ATP luminescence, 38.5C. S. cerevisiae Mot1-301 growth rescue; percent above DMSO median, 100 means doubled. growth rescue, % at 18.8 µM. 320,000 compounds, 1% hits. AID 2716, 2010;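 active means every valid replicate shows activation above 250% relative to neutral control wells; inactive means the rest, any valid replicate at or below 250%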;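 further: OY570 slx delta 5 strain wells were the positive control but not used for scaling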
# * marks the source's active call; other numbers are inactive results; · = not tested or not shown.
SMILES,aDG glyco up,FAS TE block,MPTP block,CR mimetic SO,Cardio protect,Mot1-301 SUMO
O=C1c2ccccc2NC(c2cn[nH]c2-c2ccccc2)N1O (configuration not stated),0.0,0.2,0.2,90.2,50.4*,6.8
COc1cc(-c2ccc3oc(-c4ccsc4)cc(=O)c3c2)cc(OC)c1OC,-0.2,26.1,0.1,109.7,55.9*,35.7
CN(C)S(=O)(=O)c1ccc(NC(=O)COc2cccc3c2OC(C)(C)C3)cc1,-0.5,24.0,-0.7,·,5.9,·
O=C1[C@H]2[C@@H](c3ccc(F)cc3)N3C(=O)N(c4cccc(Cl)c4)C(=O)[C@@]3(Cc3ccccc3)[C@H]2C(=O)N1C1CCCCC1,0.9,72.1*,1.5,107.2,-1.9,80.0
COc1ccc(C(=O)COC(=O)C(CCCCN2C(=O)C3C4C=CC(C4)C3C2=O)N2C(=O)C3C4C=CC(C4)C3C2=O)cc1 (configuration not stated),0.2,22.2,0.8,99.2,74.9*,·
Cn1c(=O)c2cc(NC(=S)NCc3ccccc3F)ccc2n1C,-0.2,-1.6,-1.4,·,0.0,·
O=CN1CCN(C(=O)c2cccc3c2-c2ccccc2C3=O)CC1,0.0,-4.5,0.1,92.6,3.4,-9.0
CC(Oc1cccc(Cl)c1)C(=O)Nc1nc(-c2ccccn2)cs1 (configuration not stated),3.2,7.0,-0.8,92.3,50.1*,3.6
COc1ccc(Nc2nc(-c3cccs3)nc3ccccc23)cc1S(=O)(=O)N1CCOCC1,-0.3,41.8,5.8,111.7,67.3*,8.3
O=C(CN1CCCCCC1)Nc1ccc(F)c(F)c1,0.6,-5.4,-0.8,99.6,-7.7,-10.9
Cc1cccc(C(C)C)c1NC(=O)C(C)OC(=O)Cc1n[nH]c(=O)c2ccccc12 (configuration not stated),0.3,-4.6,-3.1,102.7,70.9*,-14.2
Cn1nccc1C(=O)N1CCN(c2ncccn2)CC1,-0.2,-10.1,-1.1,121.8,10.2,336.0*
CN1CCN(C(=O)c2ccc3c(c2)S(=O)(=O)c2ccccc2C3=O)CC1,-0.1,-10.4,-0.1,113.7,2.5,16.1
CCn1c2ccccc2c2cc(NC(=O)c3ccccc3-c3ccccc3C(=O)O)ccc21,0.6,1.2,1.2,112.3,-4.3,-6.1
Cc1ccc(NC(=O)c2nc[nH]c2C(=O)NCCCCCNC(=O)OC(C)(C)C)cc1,1.1,12.6,-0.9,86.8,55.2*,-3.2
COc1cc2c(=O)[nH]c3cc([N+](=O)[O-])ccc3c2cc1[N+](=O)[O-],-0.2,8.9,-1.4,·,2.9,·
COCCn1c(=S)[nH]c2cc(C(=O)NCCc3ccccc3)ccc2c1=O,0.0,-2.6,1.4,76.2,-2.5,2.6
O=C(Nc1ccc(F)cc1)Nc1nnc([C@@H]2C[C@H](O)[C@@H](CO)O2)s1,1.2,-7.4,0.2,·,8.2,·
COc1ccc(C(=O)Nn2c(SCc3ccc([N+](=O)[O-])cc3)nc3ccccc3c2=O)cc1,-0.1,52.2*,-8.1,101.5,-12.0,308.8
COC(=O)C1=C(C)Nc2nnnn2C1c1ccccc1Cl (configuration not stated),0.0,-2.7,1.2,91.6,-1.3,338.9*
O=c1oc(Cl)c(Cl)c2ccccc12,-0.4,91.6*,0.7,114.9,-21.2,74.3
CCN(CC)C(=O)Cn1cc([N+](=O)[O-])cc1[N+](=O)[O-],0.1,-5.2,-1.7,·,2.8,·
CCN(c1ccccc1)S(=O)(=O)c1ccc(C(=O)Nc2ccc(C)cn2)cc1,-0.1,6.8,0.2,81.8,-4.0,9.3
CC(C)S(=O)(=O)NC(=O)C1(C)CCN1C(=O)Cc1ccccc1 (configuration not stated),0.0,-10.1,0.8,·,1.4,·
CN(C)CCN1C(=O)C(=O)/C(=C(/O)c2ccc(S(=O)(=O)N3CCOCC3)cc2)C1c1ccccc1 (configuration not stated),-0.1,-3.8,-1.0,102.5,3.7,314.5*
O=c1ccn([C@@H]2O[C@H](CNCc3ccc(-n4cccn4)cc3)[C@@H](O)[C@H]2O)c(=O)[nH]1,0.1,-9.6,-1.6,·,-4.4,·
COc1ccc(CN2C(=O)C(CC(=O)NCCc3ccccn3)CC(C(=O)N3CCCCCC3)=C2C)cc1 (configuration not stated),-0.2,-0.5,0.3,·,·,·
